According to PubChem BioAssay (EPA / NIEHS):
Results filed as inconclusive are left out. Activity calls are given as the source filed them. How the source made its calls: active means hit-call score of the fitted dose curve at least 0.9, where 1 is the maximum; inconclusive means response in the unintended direction; inactive means score below 0.9.

Target: Cellular tumor antigen p53 (Homo sapiens) (UniProt P04637)
Sequence (P04637 whole entry, looked up): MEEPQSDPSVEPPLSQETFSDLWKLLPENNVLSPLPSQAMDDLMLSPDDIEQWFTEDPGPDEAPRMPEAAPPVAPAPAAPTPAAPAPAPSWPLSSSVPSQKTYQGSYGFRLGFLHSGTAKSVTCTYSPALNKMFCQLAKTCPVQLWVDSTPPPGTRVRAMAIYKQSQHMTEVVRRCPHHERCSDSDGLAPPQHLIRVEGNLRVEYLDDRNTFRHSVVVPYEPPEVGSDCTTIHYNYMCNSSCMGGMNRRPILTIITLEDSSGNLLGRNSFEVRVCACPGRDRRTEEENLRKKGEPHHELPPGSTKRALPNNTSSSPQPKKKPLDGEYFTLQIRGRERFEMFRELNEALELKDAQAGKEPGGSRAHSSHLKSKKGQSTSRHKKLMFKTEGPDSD
Test: TOX21_p53_BLA_p3_ratio: Tox21 HCT-116 p53 Agonism Beta-lactamase Assay, Ratio, Phase 3 (AID 2283596)
Method in brief: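 HCT116 p53-bla cells (4000/well) given compound in DMSO (217-fold dilution) after 5 h, incubated 16 h at 37C. CCF4-AM substrate 2 h at room temperature; 460/530 nm emission ratio, gain fitted against DMSO.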
With `CC[C@H]1CC[C@H](NCc2cc3c(cc2OC)[C@H]2C[C@H]2C(=O)N3C)[C@H](c2ccccc2)N1` the AC50 was 13.3 µM (active). With `CCCCCCCCO` the outcome was “inactive”. In the case of `O=c1[nH]c2ccc(S(=O)CCN3CCC(Cc4ccc(F)cc4)CC3)cc2o1` (configuration not stated), the outcome is reported as “inactive”. With `CCOC(=O)c1ccc(C2CCC(NC[C@H](O)COc3ccc(O)c(NS(C)(=O)=O)c3)CC2)cc1` (some centres not stated) the outcome was “inactive”. For `CCN(C(=O)c1cc(C)cc(OC[C@H](C)Nc2ccncc2)c1)C(C)C`, the outcome was “inactive”. For `Cc1ccc(O)cc1`, the outcome was “inactive”. With `CC(C)=CCC/C(C)=C/CO` the outcome was “inactive”. With `CC(=O)c1ccc2c(c1)[C@H](NC(=O)c1ccc(F)cc1)[C@@H](O)C(C)(C)O2` the outcome was “inactive”. For `Cc1ccc(N)cc1O`, the outcome was “inactive”. For `CCCC(=O)OCC`, the outcome was “inactive”. With `COC(=O)CC(=O)OC` the outcome was “inactive”. In the case of `CCc1cc(SCc2sc(-c3ccc(C(F)(F)F)cc3)nc2CN2CCN(c3ccc(OC)cc3)CC2)ccc1OCC(=O)O`, the AC50 is reported as 59.9 µM (active). With `CCOc1cccc(-n2cc(C(=O)N3CCN(c4cc(C(=O)O)c5ccccc5c4)CC3)nc2-c2ccc(C)cc2)c1` the AC50 was 41.7 µM (active).

System: not listed separately
Test: TOX21_p53_BLA_p4_viability: Viability Assessment in the Tox21 HCT-116 p53 Agonism Beta-lactamase Assay, Phase 4 (AID 2283597);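 further: hits lower the luminescence signal meaning cytotoxicity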
Method in brief: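 HCT116 p53-bla cells (4000/well) rested 5 h at 37C, then received compounds in DMSO (217-fold dilution) for 16 h at 37C, 5% CO2. CellTiter-Glo was added after the CCF4-AM read, and luminescence was read after 30 min at room temperature.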
For `COc1cccc(-c2ccc(/C=C\CN3CCCCCC3)cc2Cl)c1`, the AC50 was 52.5 µM (active). With `Fc1ccccc1[C@@H](F)COC1CCC(Nc2ncnc3[nH]ncc23)CC1` (some centres not stated) the outcome was “inactive”. With `CNCc1ccc(NC(=O)c2c[nH]c3c2C(=O)CCC3)cc1` the outcome was “inactive”. For `O=c1[nH]c2ccc(S(=O)CCN3CCC(Cc4ccc(F)cc4)CC3)cc2o1` (configuration not stated), the outcome was “inactive”. For `CCOC(=O)c1ccc(C2CCC(NC[C@H](O)COc3ccc(O)c(NS(C)(=O)=O)c3)CC2)cc1` (some centres not stated), the AC50 was 60.2 µM (active). In the case of `CCN(C(=O)c1cc(C)cc(OC[C@H](C)Nc2ccncc2)c1)C(C)C`, the outcome is reported as “inactive”. In the case of `Cc1ccc(O)cc1`, the outcome is reported as “inactive”. For `CNS(=O)(=O)c1cc(C(=O)N2CCC(CCN3C4CCC3CC(n3c(C)nc5ccccc53)C4)(c3cccc(F)c3)CC2)c(Cl)cc1F` (configuration not stated), the AC50 was 16.2 µM (active). In the case of `CC(C)CCO`, the outcome is reported as “inactive”. In the case of `CN(C)c1ccc(Cc2ccc(N(C)C)cc2)cc1`, the outcome is reported as “inactive”. For `CCNc1ccccc1`, the outcome was “inactive”. In the case of `CCn1nc(Cc2ccccc2)cc1C1CCN(C[C@H]2C[C@H](N(C)[C@@H](C(=O)O)C(C)C)C[C@@H]2c2cccc(F)c2)CC1`, the outcome is reported as “inactive”. For `CC(C)CCCCCCOC(=O)c1ccc(C(=O)OCCCCCCC(C)C)c(C(=O)OCCCCCCC(C)C)c1`, the outcome was “inactive”. For `CC(C)=CCC/C(C)=C/CO`, the outcome was “inactive”. For `CC(=O)c1ccc2c(c1)[C@H](NC(=O)c1ccc(F)cc1)[C@@H](O)C(C)(C)O2`, the outcome was “inactive”. For `Cc1ccc(N)cc1O`, the outcome was “inactive”. In the case of `CC1=CC(=O)CC(C)(C)C1`, the outcome is reported as “inactive”. For `COC(=O)CC(=O)OC`, the outcome was “inactive”. In the case of `CCCCC(CC)COC(=O)c1ccc(C(=O)OCC(CC)CCCC)cc1` (configuration not stated), the outcome is reported as “inactive”. For `COc1ccc2sc(C(=O)Nc3nnn[nH]3)c(OC(C)C)c2c1`, the AC50 was 14.3 µM (active). With `CCc1cc(SCc2sc(-c3ccc(C(F)(F)F)cc3)nc2CN2CCN(c3ccc(OC)cc3)CC2)ccc1OCC(=O)O` the AC50 was 4.42 µM (active). For `CCOC(=O)COc1ccc2c(c1)CC(NCC(O)c1cccc(Cl)c1)CC2` (configuration not stated), the AC50 was 80 µM (active). For `CCOc1cccc(-n2cc(C(=O)N3CCN(c4cc(C(=O)O)c5ccccc5c4)CC3)nc2-c2ccc(C)cc2)c1`, the AC50 was 13.3 µM (active). In the case of `COCCOc1cc2cc(C(=O)NC3CCN(C(C)C)CC3)n(CC(=O)Nc3ccc(Cl)cn3)c2cn1`, the outcome is reported as “inactive”.
